# TEAD-YAP block = TEAD-YAP interaction inhibition, primary screen, TEAD-YAP interaction inhibitor project, luminescence, HEK-TIYL cells; TEAD-Gal4/YAP UAS-luciferase luminescence; inhibition, % at 9.12 µM; 640,000 compounds, 1.4% hits; in the data active = inhibition above about 32%;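 also: 0% = median of test compound wells and 100% = reference inhibitor wells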
# GPR151 activ = activators of human GPR151, primary screen, cell-based, PathHunter beta-arrestin, luminescence; activation, % at 11.2 µM; PathHunter beta-arrestin GPR151 cells; 650,000 compounds, 1% hits; in the data active = activation above about 4.9%;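 also: 0% = median of compound wells and 100% = cells with positive control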
# MITF inh = MITF inhibitors, primary screen, biochemical, AlphaScreen, human; 650,000 compounds, 0.91% hits; inhibition, % at 2.6 µM; AlphaScreen MITF homodimerization, bead proximity signal; AID 1259374, 2018; Microphthalmia-associated transcription factor (Homo sapiens), O75030; in the data active = inhibition above about 50%;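 also: 0% = vehicle wells with protein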
# Target sequence (O75030 whole entry, looked up): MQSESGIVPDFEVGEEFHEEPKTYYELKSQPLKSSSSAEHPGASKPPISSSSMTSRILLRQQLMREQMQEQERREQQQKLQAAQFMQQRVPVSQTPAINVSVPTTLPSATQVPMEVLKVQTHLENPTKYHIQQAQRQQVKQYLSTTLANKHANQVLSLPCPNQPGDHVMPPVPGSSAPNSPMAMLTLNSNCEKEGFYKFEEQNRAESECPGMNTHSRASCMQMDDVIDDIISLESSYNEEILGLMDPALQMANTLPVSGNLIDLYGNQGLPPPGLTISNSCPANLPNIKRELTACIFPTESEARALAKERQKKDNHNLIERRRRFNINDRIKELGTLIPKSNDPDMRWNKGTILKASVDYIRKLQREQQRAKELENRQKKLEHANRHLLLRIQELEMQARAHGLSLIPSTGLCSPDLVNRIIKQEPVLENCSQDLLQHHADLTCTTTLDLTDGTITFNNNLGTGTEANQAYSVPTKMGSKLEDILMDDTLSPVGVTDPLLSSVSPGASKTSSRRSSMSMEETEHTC
# FBW7 activator = FBW7 E3 ligase activators, primary screen, biochemical, AlphaScreen, human; F-box/WD repeat-containing protein 7 (Homo sapiens), Q969H0; AlphaScreen FBW7–phospho-cyclin E peptide binding, activator screen; normalized activity (activation), % at 26.1 µM; 650,000 compounds, 0.13% hits; AID 1259310, 2017; in the data active = normalized activity above about 1.9%;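 also: purified mutant Fbw7 with reduced substrate affinity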
# The depositor's hits bear a star; ! = a repeat was not active. Most compounds without a hit are left out; they make up all but 3.5% or so of the library.
SMILES,TEAD-YAP block,GPR151 activ,MITF inh,FBW7 activator
COc1ccc(C(Nc2ccccn2)c2ccc3cccnc3c2O)cc1 (centres undefined),86.3*,0.6,35.6,-0.6
O=C(O)CNc1cc(N2CCCCC2)c2noc3c2c1C(=O)c1ccccc1-3,59.2*,-0.3,48.9,-1.1
CN(C)CCNc1nc(-c2ccc(C(C)(C)C)cc2)nc2ccccc12,37.1*,-0.8,9.3,0.3
CCSc1nnc(-c2cc(OC)c(OC)c(OC)c2)o1,-1.7,-1.5,14.9,0.4
Cc1ccc(C2Oc3ccccc3C3CC(c4ccc(Br)cc4)=NN32)cc1 (centres undefined),-6.5,-1.2,22.6,0.2
O=C(c1cccn2c(=O)c3cc4ccccc4cc3nc12)N1CCN(c2ccccn2)CC1,-5.0,-1.1,12.8,0.6
Cc1ccc(/C=C/c2cc(=O)n3ccsc3n2)cc1,48.6*,-1.8,-8.0,0.0
CCN(CC)c1nc(Nc2ccc3ncccc3c2)nc(NC2CCN(Cc3ccccc3)CC2)n1,7.0,-0.1,10.3,0.0
CCOC(=O)c1c(C)oc2ccc(N(C(=O)c3ccncc3)S(=O)(=O)c3ccc(C)cc3)cc12,47.9*,1.2,-1.8,0.3
COc1ccc(-c2nc3ncnc(Nc4cc(OC)c(OC)c(OC)c4)c3[nH]2)cc1,50.4*,-2.5,4.1,-0.1
CC(O)c1ccc(N2Cc3ccccc3C2=O)cc1 (centres undefined),55.9*,-7.0,-6.7,0.0
c1ccc(Nc2nc(NC3CC3)c3ncn(-c4ccccc4)c3n2)cc1,47.2*,-0.4,0.1,-0.2
C=CCn1c(SCc2cccc(C)c2)nc2c1c(=O)[nH]c(=O)n2C,44.6*,-0.5,-7.5,-0.3
O=c1[nH]c(Cc2ccc(F)cc2)nc2c1nnn2Cn1nnc(-c2ccccc2)n1,-11.1,-0.1,-3.6,-0.1
CC(C)CS(=O)(=O)C1=NSC2=NC(=O)/C(=C\c3ccc(Br)o3)C(=N)N21,5.1,-1.0,76.9*,-0.4
CC(C)(C)C(=O)COC(=O)c1ccc2c(c1)OCCO2,-6.8,-1.4,16.5,0.5
COc1ccc(/C=C2\SC(=Nc3ccc(F)cc3)NC2=O)cc1O,52.3*,0.9,21.6,0.0
Cc1nc2c(c(=O)[nH]1)CCN(Cc1c(C)oc3ccccc13)C2,-10.4,0.2,2.2,-0.1
NNC(=O)/C(=C/c1ccc([N+](=O)[O-])cc1)NC(=O)c1ccco1,50.1*,0.3,-0.9,-0.2
CCOC(=O)c1c(C)oc2c1c(C=NCCCn1ccnc1)c(O)c1ccccc12,-1.2,0.2,1.2,0.0
Cc1cc2nc(-c3cccc(NC(=S)NC(=O)c4ccco4)c3)oc2cc1C,47.5*,-1.4,9.6,0.9
CCOC(=O)c1c(C)oc2ccc(N(C(=O)c3ccncc3)S(=O)(=O)c3ccccc3)cc12,7.9,0.9,7.4,0.2
CCN(CC)c1ccc(-c2nc3cc(NC(=O)c4ccc(OC)c(OC)c4)ccc3o2)cc1,-21.9,-1.1,21.4,2.4*
COc1ccc(S(=O)(=O)N2c3ccc(Cl)cc3C(C)=CC2(C)C)cc1,57.7*,-0.4,14.1,0.0
Cc1ccc2nc(-c3ccc(N)cc3O)oc2c1,15.5,-0.9,4.9,-0.1
SMILES,TEAD-YAP block,GPR151 activ,MITF inh,FBW7 activator
NC(=O)NC(CC(=O)NCc1ccccc1)c1cccc(Oc2ccccc2)c1 (centres undefined),-3.7,-0.4,-4.9,-0.1
O=[N+]([O-])c1cccc(C=Nc2ccc(F)cc2)c1O,-0.1,1.3,0.0,0.2
Cc1ccc(CNc2nc3ccccc3s2)s1,65.9*,1.4,-0.2,0.1
O=C(Nc1nc(-c2cc(Cl)sc2Cl)cs1)c1ccc([N+](=O)[O-])s1,66.9*,-0.8,0.5,-0.2
CC(=O)Nc1ccc(Nc2nc(Nc3ccccc3)nc3c2ncn3-c2ccsc2)cc1,35.9*,0.1,10.6,0.2
O=C1C(=O)N(Cc2cccnc2)C(c2ccccc2[N+](=O)[O-])/C1=C(\O)c1ccc(Cl)cc1 (centres undefined),2.8,-0.3,-7.8,0.1
CC[n+]1ccc(/C=C2\C=Cc3cc(C)ccc3N2C)cc1,58.5*,-0.4,19.9,0.0
CCOC(=O)c1c(C)c(C(=O)Nc2ccc(OC)cc2)c(C)n1CC,47.3*,0.8,4.3,0.0
CC(C)(C)OC(=O)NC(CCNC=C1C(=O)OC(C)(C)OC1=O)C(=O)O (centres undefined),8.5,-0.9,70.6*,0.0
COC(=O)[C@@H]1CCCN1Cc1ccc2c(c1)CN(Cc1ccc3c(c1)OCCO3)CCO2,-0.4,-1.0,16.2,-0.1
Oc1ccccc1/C=N\Nc1nc2ccccc2[nH]1,-27.9,-0.1,16.0,-0.8
O=C(Cc1cccs1)N/N=C\c1ccc(O)cc1,-12.1,-1.6,18.5,-0.1
Cc1c(C(=O)NCc2ccccc2Cl)oc2ccc(S(=O)(=O)N3CCOCC3)cc12,-1.3,1.5,4.0,2.4*
CC(C)(C)C(=O)Nc1c2c(nn1-c1cccc(Cl)c1)CSC2,0.8,0.6,-1.6,0.0
COc1ccc(C2C(C#N)C(=O)NC(=O)C2[n+]2ccccc2)cc1OC (centres undefined),3.8,-0.2,-5.4,-0.1
Cc1cccc(NC(=O)C(CC(C)C)NS(=O)(=O)c2ccc3c(c2)oc(=O)n3C)n1 (centres undefined),11.8,1.5,1.4,-0.1
Cc1ccc(-n2c(=O)c3oc4ccccc4c3n(CC(=O)NCC3CCCO3)c2=O)cc1 (centres undefined),7.0,0.5,-3.3,0.0
NC(=O)c1ccc(-c2nc(NCCCN3CCCC3=O)c3ncn(-c4ccccc4)c3n2)cc1,55.1*,1.0,13.7,-0.1
COc1ccc(Nc2nsc(C(=O)c3ccc(F)cc3)c2N)cc1,44.2*,-1.1,-3.8,-0.2
CCOc1ccc(/C(O)=C2\C(=O)C(=O)N(c3nccs3)C2c2ccccc2)cc1 (centres undefined),36.4*,-0.4,-3.0,-0.1
O=C1NC(=Nc2ccc(O)cc2)S/C1=C\c1cccc(O)c1,56.9*,0.6,7.0,-0.3
O=C(c1nc2ccccc2s1)C1CCN(C(=O)Cn2cnc3ccccc3c2=O)CC1,-1.6,0.0,5.0,0.0
CCOC(=O)c1[nH]c(C)c(C(=O)Nc2cc(C)ccc2OC)c1C,56.8*,1.7,1.5,-0.3
O=C(c1cccc2ccccc12)N1CCN2C(=O)[C@@H]3CSCN3C(=O)[C@H]2C1,3.8,-0.3,18.8,0.1
Cn1c(-c2ccccc2)cnc1NCc1ccc(F)cc1,-3.5,2.0,26.2,-0.4
O=C(Nc1nnc(SCc2cccc(C(F)(F)F)c2)s1)C1CC1,0.8,1.5,9.0,0.1
Cc1ccc(-c2nc3ncccc3o2)cc1NC(=S)NC(=O)c1ccc(F)cc1,-6.0,0.9,-4.8,-0.2
Clc1cc(Br)ccc1OCCCn1ccnc1,3.6,-0.3,43.0,0.5
O=C(Nc1ccc2oc(-c3cccc(I)c3)nc2c1)c1ccc2ccccc2c1,-1.6,-0.1,-4.2,-0.2
COC(=O)c1sccc1NC(=O)Cn1c(-c2nonc2N)nc2ccccc21,49.6*,0.7,-7.7,-0.2

# Source: PubChem BioAssay (The Scripps Research Institute Molecular Screening Center)
